Records with an inconclusive call do not appear. Where a structure was tested more than once in an assay, its records may differ in their call. The source made the active and inactive calls. Unless noted, the call rests on the fitted dose curve; in most records, active means well fitted curve in the direction sought with a large enough effect in the repeat runs; inconclusive means weak or mixed curves; inactive means no such curve, though single readings can be large; an effect the other way counts as inactive or inconclusive.
Key:
[1] = A CellTox Green Cytotoxicity Assay to monitor cytotoxicity in HEK293 cells - 32 hour (AID 1224881); further: nearly all actives have a fitted effect of over 40% in size
How it was run: (§1)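 Real-time, in one plate: 600 HEK293 cells/well with dead-cell DNA dye, pinned compound after 5 h, 37 C incubation over 40 h; viable cells give no appreciable fluorescence.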

[2] = A CellTox Green Cytotoxicity Assay to monitor cytotoxicity in HepG2 cells - 32 hour (AID 1224883); further: nearly all actives have a fitted effect of over 50% in size
How it was run: (§2)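 Cytotoxicity was tracked as dead-cell DNA fluorescence in HepG2 cells treated with test compounds at 37 C; each time-point value comes from one kinetic series spanning 0, 8, 16, 24, 32 and 40 h.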

[3] = A CellTox Green Cytotoxicity Assay to monitor cytotoxicity in HEK293 cells - 8 hour (AID 1224884); further: nearly all actives have a fitted effect of over 35% in size
How it was run: as §1

[4] = qHTS RealTime-Glo MT Cell Viability Assay in HepG2 cells - 16 hour (AID 1224885); further: nearly all actives have a fitted effect of over 50% in size
How it was run: (§3)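 HepG2 suspension premixed with RealTime-Glo reagents is plated at 600 cells per well and left 5 h at 37 C/5% CO2. Compounds in DMSO then go in, and bioluminescence reflecting viable cell number is recorded over 40 h.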

[5] = qHTS RealTime-Glo MT Cell Viability Assay in HEK293 cells - 24 hour (AID 1224886); further: nearly all actives have a fitted effect of over 50% in size; further: potency means the concentration at half of the fitted maximal effect
How it was run: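 Reads taken at 0, 8, 16, 24, 32 and 40 h from the same wells. HEK293 cells (600/well) carried RealTime-Glo reagents from seeding, with compound added after a 5 h settle at 37 C.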

[6] = qHTS RealTime-Glo MT Cell Viability Assay in HEK293 cells - 8 hour (AID 1224887); further: top concentration of the series differs between compounds; nearly all actives have a fitted effect of over 50% in size
How it was run: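 Kinetic, non-lysing viability readout. Seed HEK293 (600/well) with reagent, incubate 5 h at 37 C/5% CO2, pin 23 nL compound in DMSO, incubate at 37 C, read luminescence at 0, 8, 16, 24, 32, 40 h.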

[7] = A CellTox Green Cytotoxicity Assay to monitor cytotoxicity in HEK293 cells - 16 hour (AID 1224888); further: nearly all actives have a fitted effect of over 35% in size
How it was run: as §1

[8] = qHTS RealTime-Glo MT Cell Viability Assay in HepG2 cells - 0 hour (AID 1224889); further: nearly all actives have a fitted effect of over 50% in size
How it was run: as §3

[9] = qHTS assay to identify small molecule antagonists of the estrogen receptor alpha (ER-alpha) signaling pathway using the BG1 cell line in the presence of 0.1 nM 17-beta-estradiol - cell viability counter screen (AID 1259241); further: nearly all actives have a fitted effect of over 40% in size; further: potency means the concentration at half of the fitted maximal effect
How it was run: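 Estradiol-stimulated (0.1 nM) VM7Luc4E2 cells exposed to compounds 22 hr; viability measured by fluorescence of cleaved CellTiter-Fluor substrate after 30 min.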

[10] = qHTS assay to identify small molecule antagonists of the androgen receptor (AR) signaling pathway using the MDA cell line in the presence of 0.5 nM R1881 - cell viability counter screen (AID 1259242); further: nearly all actives have a fitted effect of over 45% in size
How it was run: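 Cells seeded at 3,000/well and allowed 5 hr at 37C, 0% CO2 before compound transfer and R1881 (0.5 nM final) addition; 16 hr later, live-cell protease fluorescence indicated cytotoxicity.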

[11] = target: Estrogen receptor (Homo sapiens) (UniProt P03372); assay: qHTS assay to identify small molecule antagonists of the estrogen receptor alpha (ER-alpha) signaling pathway using the BG1 cell line in the presence of 0.1 nM 17-beta-estradiol (AID 1259244); further: nearly all actives have a fitted effect of over 50% in size; further: potency means the concentration at half of the fitted maximal effect
Estrogen receptor (Homo sapiens), sequence (P03372 whole entry, looked up): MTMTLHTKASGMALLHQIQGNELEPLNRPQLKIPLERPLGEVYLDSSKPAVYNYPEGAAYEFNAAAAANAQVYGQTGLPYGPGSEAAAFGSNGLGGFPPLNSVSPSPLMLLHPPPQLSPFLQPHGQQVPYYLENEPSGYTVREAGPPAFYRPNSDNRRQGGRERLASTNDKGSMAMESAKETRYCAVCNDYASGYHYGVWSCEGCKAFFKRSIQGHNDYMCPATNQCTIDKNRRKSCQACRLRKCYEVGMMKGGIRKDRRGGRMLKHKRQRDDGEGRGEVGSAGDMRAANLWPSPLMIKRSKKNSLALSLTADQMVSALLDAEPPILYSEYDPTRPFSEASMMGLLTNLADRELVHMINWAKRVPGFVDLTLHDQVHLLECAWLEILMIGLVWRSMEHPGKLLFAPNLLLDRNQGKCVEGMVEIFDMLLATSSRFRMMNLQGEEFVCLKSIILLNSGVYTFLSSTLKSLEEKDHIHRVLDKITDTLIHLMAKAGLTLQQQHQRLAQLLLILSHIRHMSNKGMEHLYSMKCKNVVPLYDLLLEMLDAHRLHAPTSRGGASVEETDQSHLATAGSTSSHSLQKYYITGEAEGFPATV
How it was run: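 Luciferase signal from VM7Luc4E2 ERE-reporter cells, co-dosed with test compound and 0.1 nM final 17beta-estradiol for 22 h, read with ONE-Glo.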

[12] = qHTS assay to identify small molecule HDAC inhibitors (AID 1259364); further: potency means the concentration at half of the fitted maximal effect;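 further: wild-type HCT-116 cells with endogenous class I/II HDAC activity; nearly all actives have a fitted effect of over 45% in size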
How it was run: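 HCT-116 wt cells, 1,500/well, overnight attach. Compounds (DMSO) 2 h, 37 °C. HDAC-Glo I/II, 30 min RT. Luminescence.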

[13] = qHTS assay to identify small molecule HDAC inhibitors - cell viability counter screen (AID 1259365)
How it was run: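 After overnight seeding at 1,500 cells per well, wild-type HCT-116 cultures took up compounds in DMSO for 2hr at 37 C. Viable cell content came from luminescence with CellTiter-Glo.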

[14] = qHTS assay to identify small molecule agonists of the sonic hedgehog signaling (Shh) pathway - cell viability counter screen (AID 1259366); further: nearly all actives have a fitted effect of over 50% in size; further: potency means the concentration at half of the fitted maximal effect
How it was run: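 Same-well cytotoxicity read. Gli1-Luc reporter 3T3 cells; compounds 24hr, 37C/5% CO2; CellTiter-Fluor fluorescence.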

[15] = qHTS assay to identify small molecule antagonists of the sonic hedgehog signaling (Shh) pathway - cell viability counter screen (AID 1259367); further: nearly all actives have a fitted effect of over 55% in size; further: potency means the concentration at half of the fitted maximal effect
How it was run: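 Cytotoxicity was assessed in parallel with Shh reporter activity by measuring live-cell protease fluorescence (CellTiter-Fluor) in NIH/3T3 cells stably carrying Gli1-Luc, treated with compound under conditioned medium stimulation for 23 hr plus 1 hr reagent incubation.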

[16] = qHTS assay to identify small molecule agonists of the sonic hedgehog signaling (Shh) pathway (AID 1259368; calls by dose curve;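 further: NIH/3T3-derived 3T3Gli1-Luc cells carrying a stable Gli1-driven firefly luciferase reporter; series mostly up to about 92 µM; nearly all actives have a fitted effect of over 15% in size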)
How it was run: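 Following a 24 hr incubation with DMSO-dissolved compounds at 37 C, 5% CO2, Gli1-Luc NIH/3T3-derived cells received luciferase reagent for 30 min at room temperature prior to luminescence measurement.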

[17] = A CellTox Green Cytotoxicity Assay to monitor cytotoxicity in HepG2 cells - 8 hour (AID 1224890); further: nearly all actives have a fitted effect of over 45% in size
How it was run: as §2

[18] = qHTS assay to identify small molecule phospholipidosis (PLD) inducers (AID 1259344; active means well fitted curve in the direction sought with a large enough effect; an effect the other way counts as inactive or inconclusive; further: potency means the concentration at half of the fitted maximal effect)
How it was run: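 Cells (HepG2, 900 per well) attach for 4 h, receive LipidTOX Red and compound together, incubate 24 h at 37 C, are fixed 30 min with paraformaldehyde/Hoechst, then imaged at one site per well.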

[19] = A CellTox Green Cytotoxicity Assay to monitor cytotoxicity in HepG2 cells - 0 hour (AID 1224882); further: nearly all actives have a fitted effect of over 35% in size
How it was run: as §2
On the % scale 0 is the no-effect control and ±100 the full control effect.

CN1Cc2cc(C(=O)N3CCC(C4CCNCC4)CC3)ccc2NC(CC(=O)O)C1=O (centres undefined)
inactive: Potency [1] | Potency [2] | Potency [3] | Potency [4] | Potency [5] | Potency [6] | Potency [7] | Potency [8] | Potency [9] | Potency [10] | Potency [11] | Potency [12] | Potency [13] | Potency [14] | Potency [15] | outcome [16]

O=C(O)c1ccc(-n2nc(-c3ccccc3O)nc2-c2ccccc2O)cc1
inactive: Potency [1] | Potency [2] | Potency [3] | Potency [5] | Potency [6] | Potency [7] | Potency [8] | Potency [17] | Potency [9] | Potency [10] | PLD induction [18] -4.07% [at 1.53 µM] | Potency [12] | Potency [13] | Potency [14] | Potency [15] | outcome [16]

O=C(O)C1(C(=O)O)CCC1.[NH2-].[NH2-].[Pt+2]
inactive: Potency [1] | Potency [2] | Potency [3] | Potency [5] | Potency [6] | Potency [7] | Potency [8] | Potency [17] | Potency [9] | Potency [10] | Potency [11] | Potency [12] | Potency [13] | Potency [14] | Potency [15] | outcome [16]

O=C(O)c1nc(Cl)c(Cl)c(Cl)c1Cl
inactive: Potency [1] | Potency [19] | Potency [3] | Potency [6] | Potency [7] | Potency [8] | Potency [17] | Potency [9] | Potency [10] | Potency [12] | Potency [13] | Potency [14] | Potency [15] | outcome [16]

CC1CCC(=O)C1=O (centres undefined)
inactive: Potency [1] | Potency [2] | Potency [3] | Potency [4] | Potency [5] | Potency [6] | Potency [7] | Potency [8] | Potency [17] | Potency [10] | Potency [11] | Potency [12] | Potency [13] | Potency [14] | Potency [15] | outcome [16]

CC(C)O.CC(C)O.CCOC(=O)/C=C(\C)O.CCOC(=O)/C=C(\C)O.[Ti]
inactive: Potency [1] | Potency [19] | Potency [4] | Potency [5] | Potency [6] | Potency [8] | Potency [17] | Potency [9] | Potency [10] | Potency [12] | Potency [13] | Potency [14] | Potency [15] | outcome [16]

O=C(OCCc1ccccc1)c1ccccc1
inactive: Potency [1] | Potency [2] | Potency [3] | Potency [4] | Potency [5] | Potency [6] | Potency [7] | Potency [8] | Potency [17] | Potency [9] | Potency [10] | Potency [11] | Potency [13] | Potency [14] | Potency [15] | outcome [16]
active: Potency [12] 9.69 µM

c1cc(CCCc2ccncc2)ccn1
inactive: Potency [1] | Potency [2] | Potency [3] | Potency [4] | Potency [5] | Potency [6] | Potency [7] | Potency [8] | Potency [17] | Potency [9] | Potency [10] | Potency [12] | Potency [13] | Potency [14] | Potency [15] | outcome [16]

CCOc1ccc(N=Nc2ccc(/C=C/c3ccc(N=Nc4ccc(OCC)cc4)cc3S(=O)(=O)O)c(S(=O)(=O)O)c2)cc1
inactive: Potency [1] | Potency [2] | Potency [3] | Potency [5] | Potency [7] | Potency [8] | Potency [17] | Potency [12] | Potency [13] | outcome [16]
active: Potency [9] 24 µM | Potency [14] 30.2 µM | Potency [15] 21.4 µM

NCC(=O)CCC(=O)O
inactive: Potency [1] | Potency [2] | Potency [3] | Potency [6] | Potency [7] | Potency [17] | Potency [10] | Potency [18] | Potency [12] | Potency [13] | Potency [14] | Potency [15] | outcome [16]

CCO[Si](CCCCl)(OCC)OCC
inactive: Potency [1] | Potency [19] | Potency [3] | Potency [7] | Potency [9] | Potency [10] | Potency [11] | Potency [12] | Potency [13] | Potency [14] | Potency [15] | outcome [16]

OCCN1CCN(CCCN2c3ccccc3C=Cc3ccccc32)CC1
active: Potency [18] 12.6 µM | Potency [14] 11.9 µM
inactive: Potency [1] | Potency [2] | Potency [3] | Potency [4] | Potency [5] | Potency [6] | Potency [7] | Potency [8] | Potency [17] | Potency [9] | Potency [10] | Potency [11] | PLD induction [18] 0.496% [at 7.66 µM] | Potency [12] | Potency [13] | outcome [16]

CCCCC1=NC2(CCCC2)C(=O)N1Cc1ccc(-c2ccccc2-c2nn[nH]n2)cc1
active: Potency [14] 4.22 µM | Potency [15] 6.68 µM
inactive: Potency [1] | Potency [2] | Potency [3] | Potency [4] | Potency [5] | Potency [7] | Potency [8] | Potency [17] | Potency [10] | Potency [11] | Potency [18] | Potency [12] | Potency [13] | outcome [16]

C=C(C)C(=O)OCCOCC
active: Potency [11] 54.7 µM
inactive: Potency [1] | Potency [2] | Potency [3] | Potency [4] | Potency [7] | Potency [8] | Potency [17] | Potency [10] | Potency [12] | Potency [13] | Potency [14] | Potency [15] | outcome [16]

O=[N+]([O-])c1cccc(S(=O)(=O)O)c1
inactive: Potency [1] | Potency [2] | Potency [3] | Potency [4] | Potency [7] | Potency [17] | Potency [9] | Potency [12] | Potency [13] | Potency [14] | Potency [15] | outcome [16]
active: Potency [5] 22.2 µM
